Most compounds without a hit are left out; they make up all but 4.3% or so of the library.
MazEF act – activators of E. coli MazEF toxin-antitoxin RNase; FAM/BHQ RNA-DNA oligo cleavage fluorescence, 5 h; activation, % at 20 µM; 350,000 compounds, 0.32% hits; AID 504720; in the data active = activation above about 50%
Target sequence (P0AE70 whole entry, looked up): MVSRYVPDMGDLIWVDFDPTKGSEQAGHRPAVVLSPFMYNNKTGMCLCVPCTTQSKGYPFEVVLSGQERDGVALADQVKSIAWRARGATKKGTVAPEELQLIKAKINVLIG
BoNT A protease – blocks Botulinum neurotoxin A light chain protease | multiplex microsphere protease substrate cleavage, flow cytometry | inhibition, % at 10 µM | 360,000 compounds, 0.17% hits | AID 588499; note: plate controls were buffer without enzyme for full effect and enzyme alone for no effect
PfHsp40 rescue – restores yeast growth despite PfHsp40 toxicity; 340,000 compounds, 0.68% hits; S. cerevisiae expressing PfHsp40, growth rescue, ATP luminescence; growth rescue, % at 12.5 µM; in the data active = growth rescue above about 28%, passing the limit was not always enough; inconclusive = no clear call, values can overlap the other calls;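 note: yeast W303a lacking pdr1 and pdr3 grown in galactose medium; growth measured after three days at 30 °C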
Anthrax LF inh2 – anthrax lethal factor protease inhibition; multiplex microsphere protease cleavage assay, LF; 360,000 compounds, 0.12% hits; AID 588501; inhibition, % at 10 µM; P15917; note: plate controls were buffer without enzyme for full effect and enzyme alone for no effect
Autofluor counter – counter-screen for toxin protease inhibitors: compound fluorescence. compound autofluorescence counterscreen, microsphere flow cytometry; active compounds read high. fluorescence intensity (no concentration beside the values). 360,000 compounds, 3.1% hits; in the data active = fluorescence intensity above about 16000; inconclusive = no clear call, values can overlap the other calls
BoNT-F LC inh – blocks Botulinum neurotoxin F light chain protease | Multiplex microsphere protease cleavage assay, flow cytometry | inhibition, % at 10 µM | 360,000 compounds, 0.22% hits | AID 588497; in the data active = inhibition above about 35%, passing the limit was not always enough; inconclusive = no clear call, values can overlap the other calls; note: plate controls were buffer without enzyme for full effect and enzyme alone for no effect
* hit, by the source's call; ? = inconclusive; nt = no result given. Cut-off read from the data, not from the text of the source, unless noted: active = inhibition above about 30%; inconclusive = no clear call, values can overlap the other calls; inactive = below that.

SMILES | MazEF act | BoNT A protease | PfHsp40 rescue | Anthrax LF inh2 | Autofluor counter | BoNT-F LC inh
CCc1sc(C(=O)NC)cc1Br | 5 | 7 | 0 | 2 | 20040* | 9
CCN(CC)CCNC(=O)C(=O)Nc1ccc2c(c1)N(S(=O)(=O)c1cccs1)CCC2 | 0 | 2 | 1 | 0 | 5188 | 6
COc1ccccc1Oc1coc2cc(OC(=O)N3CCOCC3)ccc2c1=O | 8 | 3 | 7 | 5 | 22043* | 2
COc1ccccc1N1C(=O)C(Cl)=C(Nc2ccccc2O)C1=O | -41 | 3 | 92* | 0 | 2816 | 3
Clc1ccccc1OCCCCN1CCCCC1 | 16 | -1 | 0 | -2 | 3645 | -22
COc1cccc(N2CCN(Cc3cccnc3)CC2)c1 | 5 | 0 | 0 | -4 | 20710* | -4
COc1ccc2c(c1)S/C(=C\C(=O)c1ccncc1)N2C | 141* | 3 | 174* | -11 | 2915 | -32
O=C(c1cccs1)N1CCN(S(=O)(=O)c2ccccc2)CC1 | 12 | -1 | 2 | -2 | 16321* | -4
Cc1cc(C)c(-c2cc(C(F)(F)F)no2)c(=O)[nH]1 | -4 | ? | -1 | 0 | 17034* | -5
Cc1ccc(/C=C(/NC(=O)c2ccccc2)C(=O)NC(Cc2c[nH]c3ccccc23)C(=O)O)cc1 (stereo not drawn) | 7 | -7 | 1 | 5 | 3788 | -23
COc1ccc(NC(=O)CSC2CCCCC2)cc1 | -2 | -3 | 1 | 2 | 21701* | -3
Cc1c(C(=O)N2CCC3(CC2)OCCO3)oc2ccc(S(=O)(=O)N3CCOCC3)cc12 | 3 | 2 | -1 | 1 | 3481 | 4
COC(=O)c1cc(S(=O)(=O)NCC2CCN(CCc3ccc(OC)cc3)CC2)c[nH]1 | 5 | -1 | 0 | -2 | 5952 | 2
CCOc1ccc(CC(=O)Nc2sc(Cc3ccccc3)cc2C(N)=O)cc1OCC | -6 | -5 | -2 | -2 | 17390* | -8
CCN(CC)S(=O)(=O)c1cc(F)ccc1OC | -3 | 0 | 0 | -4 | 3909 | -6
COc1ccc(CN(C(=O)CN2C(=O)C(C)Oc3ccccc32)C2CCCC2)c(OC)c1 (stereo not drawn) | 2 | -1 | -2 | -6 | 7941 | -7
COc1ccc(C2c3ccc4ccccc4c3Oc3ncn(CCCN(C)C)c(=N)c32)cc1 (stereo not drawn) | 50* | -2 | 4 | 3 | 3568 | -24
CCCn1c2ccccc2c2nnc(SCC(=O)OC)nc21 | -2 | 5 | 0 | -5 | 20508* | 6
CCN(CC(=O)Nc1ccccc1C(F)(F)F)C(=O)c1cccc(N2C(=O)CCC2=O)c1 | 4 | 3 | -1 | -2 | 3749 | ?
Cc1ccc(CNC(=O)C2COc3ccccc3O2)cc1 (stereo not drawn) | -6 | 0 | 103* | -8 | 4094 | 0
Cc1ccc(-n2c(Cc3ccccc3)nnc2SCC(=O)NNC(=O)Cc2ccccc2)cc1 | 2 | 0 | 0 | -3 | 16282* | -3
O=S(=O)(c1ccc2c(c1)OCCO2)N1CCC(c2nc3ccccc3[nH]2)CC1 | 1 | 3 | 1 | 0 | 22441* | 3
CC1CCCN(S(=O)(=O)c2ccc(NC(=O)CCN3C(=O)c4ccccc4C3=O)cc2)C1 (stereo not drawn) | 7 | 1 | 0 | 6 | 4063 | ?
CCc1cc(C(=O)Nc2ccccc2)cs1 | 7 | -2 | 0 | -2 | 16734* | -4
CCOC(=O)c1c(-c2cccs2)csc1NC(=O)COC(=O)c1c(C)noc1C | -3 | 0 | -1 | -4 | 16276* | -3
SMILES | MazEF act | BoNT A protease | PfHsp40 rescue | Anthrax LF inh2 | Autofluor counter | BoNT-F LC inh
Cn1c(=O)c(C(=O)NNC(=O)c2ccccc2Br)c(O)c2ccccc21 | 5 | -1 | -1 | 0 | 4464 | 1
COc1cc(CC(=O)Nc2nccs2)cc(OC)c1OC | 5 | ? | 0 | -3 | 22884* | -4
COc1ccc(C(=O)Nc2ccc3nc(C)c(C)nc3c2)cc1 | 15 | 0 | 1 | 11 | 3841 | 6
COC(=O)c1ccc(CNC(=O)c2ccc3c(c2)NC(=O)CS3)cc1 | 6 | nt | 0 | nt | nt | nt
COc1cc(C(=O)NCC(c2cccs2)N2CCOCC2)cc(Br)c1OCc1ccccc1 (stereo not drawn) | 0 | 2 | 132* | 2 | 2853 | 7
CCCNC(=O)c1cc(-c2ccc(OC)cc2)on1 | -6 | 0 | -1 | -2 | 16440* | 1
O=S1(=O)CC(N2CCN(CC3CC3)CC2)CN1Cc1ccccc1 (stereo not drawn) | nt | 0 | nt | 6 | 5119 | -2
O=C(Nc1cccc(F)c1)C1CCN(c2nnnn2-c2ccccc2)CC1 | 2 | 1 | -1 | -4 | 15912 | 3
O=c1cc(CSc2ccc(Cl)cc2)nc(-c2ccccn2)[nH]1 | 4 | -7 | 325* | 0 | 3770 | ?
COCCn1c(CN2CCN(c3ccc(OC)cc3)CC2)nc2c1c(=O)n(C)c(=O)n2C | 8 | 1 | 0 | -10 | 8087 | 4
CC(=O)c1cccc(NC(=O)C2CC(=O)N(C3CCCC3)C2)c1 (stereo not drawn) | 8 | 0 | -2 | -7 | 3127 | 5
COC(=O)COc1ccc(S(=O)(=O)Nc2ccc3c(c2)OCCO3)cc1C | 2 | -3 | -2 | 14 | 3591 | ?
Cc1ccc(-n2c(C)cc(/C=N/NC(=O)c3ccc(CN4CCOCC4)cc3)c2C)cc1 | -2 | 2 | 0 | -3 | 19963* | -1
COc1ccc(CN2C(=O)C(Cc3ccccc3)Nc3ncnc(N4CCOCC4)c32)cc1 (stereo not drawn) | -5 | 0 | 45* | -7 | 2998 | -9
COc1ccccc1NC(=O)Cn1nnc(C(=O)Nc2ccccc2)c1N | 4 | 0 | 2 | 0 | 3147 | 11
CC1(C)Cc2c(sc(NC(=O)C(=O)N3CCN(CCO)CC3)c2C(N)=O)CO1 | 1 | -9 | -1 | -3 | 7986 | -18
C/C(CCc1ccccc1)=N\NC(=S)NCCc1ccccc1 | -34 | 0 | 4 | 1 | 3266 | -7
COC(=O)c1sccc1NC(=O)c1ccc(C)cc1 | 5 | -1 | nt | -2 | 3114 | 0
COc1ccc(Cl)cc1N=Cc1c(O)c2ccccc2oc1=O | -2 | 7 | 0 | 0 | 3725 | ?
O=C(CNC(=O)c1ccc(S(=O)(=O)N2CCCC2)cc1)N/N=C/c1ccc(Cl)cc1Cl | 74* | 0 | -2 | -2 | 7634 | 0
Cc1ccc(-c2nc(=S)c3c(n2Cc2ccco2)CCCC3)cc1 | -8 | 0 | 0 | -4 | 3147 | -1
CCOc1cc2c(C#N)c(N3CCCC3)nc(N)c2c(N)n1 | 8 | 1 | 0 | 6 | 4145 | 1
COc1ccc(/C=C/c2ccc3cccc(O)c3n2)c(OC)c1OC | 0 | 1 | 33* | -5 | 2739 | -27
O=S(=O)(Nc1ccc(N=Nc2ccccc2)cc1)c1ccccc1 | 0 | 0 | 102* | -1 | 2405 | 8

High-throughput results: PubChem, several laboratories
